Reference: PubChem BioAssay (NCI)
About 79,000 compounds went through this panel and 15% of them were active in at least one assay; those are over-represented in the sample as a whole. Active and inactive are the calls of the source. No stated cut-off is given here; in the data, active means growth inhibition above about 70%; inactive means the rest.

How the values were obtained:
[1] = NCI Yeast Anticancer Drug Screen. Data for the rad52 strain (AID 147);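 further: 0% = growth of vehicle-treated control cultures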; conditions: S. cerevisiae rad52 mutant growth inhibition, active compounds read high
How it was run: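 Yeast strain carrying a DNA damage repair alteration was exposed to test compounds. Growth inhibition was measured relative to vehicle-treated controls.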

[2] = NCI Yeast Anticancer Drug Screen. Data for the wt1 strain (AID 149);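 further: 0% = growth of vehicle-treated wt1 cultures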; conditions: S. cerevisiae wt1 strain (SPY 50644) growth inhibition, active compounds read high
How it was run: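 wt1 yeast, compound-treated; % growth inhibition vs vehicle control.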

[3] = NCI Yeast Anticancer Drug Screen. Data for the rad50EPP+ strain (AID 151);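 further: 0% = growth of vehicle-treated control cultures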; conditions: S. cerevisiae rad50 mutant strain, active compounds read high
How it was run: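 Yeast strain carrying rad50 alteration (rad50EPP+) exposed to compounds; growth inhibition measured relative to vehicle-treated controls.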

[4] = NCI Yeast Anticancer Drug Screen. Data for the mgt1 strain (AID 153); conditions: S. cerevisiae mgt1 mutant growth inhibition, active compounds read high
How it was run: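 Yeast mgt1 strain (DNA repair/cell-cycle alteration panel) exposed to compounds; growth inhibition measured relative to vehicle-treated controls.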

[5] = NCI Yeast Anticancer Drug Screen. Data for the rad50 strain (AID 155);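 further: 0% = growth of vehicle-only cultures of the same strain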; conditions: S. cerevisiae rad50 strain growth inhibition, active compounds read high
How it was run: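 Genetically altered yeast (DNA repair pathway); compound treatment; growth inhibition vs vehicle ctrl.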

[6] = NCI Yeast Anticancer Drug Screen. Data for the mec2-1 strain (AID 157); conditions: S. cerevisiae mec2-1 strain, active compounds read high
How it was run: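 mec2-1 yeast strain, carrying an alteration in DNA damage repair or cell cycle control, was exposed to compounds; growth inhibition was measured relative to vehicle-treated controls.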

[7] = NCI Yeast Anticancer Drug Screen. Data for the rad14 strain (AID 159);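 further: 0% = growth of vehicle-treated control cultures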; conditions: S. cerevisiae rad14 strain growth inhibition, active compounds read high
How it was run: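 Test compounds were applied to a repair-deficient yeast strain. Its growth was then compared with that of cultures given vehicle alone, and inhibition was expressed relative to those controls.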

[8] = NCI Yeast Anticancer Drug Screen. Data for the sgs1 mgt1 strain (AID 161);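 further: 0% = growth of cultures given vehicle only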; conditions: S. cerevisiae sgs1 mgt1 strain, active compounds read high
How it was run: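 Percent growth inhibition was derived by comparing compound-exposed mutant yeast with vehicle-exposed cultures. The strain carries alterations in DNA damage repair.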

[9] = NCI Yeast Anticancer Drug Screen. Data for the CLN2oe strain (AID 163);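 further: 0% = growth of vehicle-only control cultures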; conditions: S. cerevisiae CLN2oe strain, active compounds read high
How it was run: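 Yeast cells carrying a defined cell-cycle control alteration were exposed to test compounds. Growth inhibition was scored against vehicle-treated control cultures.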

[10] = NCI Yeast Anticancer Drug Screen. Data for the cln2 rad14 strain (AID 165);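 further: 0% = growth equal to vehicle treated cultures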; conditions: S. cerevisiae cln2 rad14 strain, active compounds read high
How it was run: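 Yeast carrying cln2 and rad14 alterations (cell cycle control and DNA damage repair) were exposed to compounds. Growth inhibition was measured against vehicle-treated controls.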

[11] = NCI Yeast Anticancer Drug Screen. Data for the bub3 strain (AID 167); conditions: S. cerevisiae bub3 mutant strain, active compounds read high
How it was run: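 Yeast carrying a defined mutation is treated with each compound, and growth is compared with that of vehicle-exposed cells to give inhibition.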

[12] = NCI Yeast Anticancer Drug Screen. Data for the wt2 strain (AID 169);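 further: 0% = growth of vehicle-treated yeast cultures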; conditions: S. cerevisiae wt2 strain growth inhibition, active compounds read high
How it was run: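 Yeast cells were exposed to test compounds, and growth inhibition was measured relative to vehicle-treated controls.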

[13] = NCI Yeast Anticancer Drug Screen. Data for the mlh1 strain (AID 171);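 further: 0% = growth of vehicle-treated control cultures of the same strain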; conditions: S. cerevisiae mlh1 strain growth inhibition, active compounds read high
How it was run: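 Yeast carrying a defined genetic alteration in DNA damage repair or cell cycle control were exposed to test compounds. Growth inhibition was measured relative to vehicle-treated controls.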

[14] = NCI Yeast Anticancer Drug Screen. Data for the sgs1 strain (AID 173);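 further: 0% = growth of vehicle-only control cultures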; conditions: S. cerevisiae sgs1 mutant, active compounds read high
How it was run: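 Yeast mutant strains carrying defined defects in DNA damage repair or cell cycle control were exposed to test compounds. Growth inhibition was scored against vehicle-treated controls.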

[15] = NCI Yeast Anticancer Drug Screen. Data for the mlh1 rad18 strain (AID 175); conditions: S. cerevisiae mlh1 rad18 strain growth inhibition, active compounds read high
How it was run: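 Growth inhibition of the yeast strain was measured after compound exposure and expressed relative to vehicle-treated controls. The strain carries defined defects in DNA damage repair.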

[16] = NCI Yeast Anticancer Drug Screen. Data for the rad18 strain (AID 177); conditions: S. cerevisiae rad18 mutant growth inhibition, active compounds read high
How it was run: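 Yeast carrying a defined DNA damage repair alteration were exposed to compounds. Growth inhibition was expressed relative to vehicle-treated controls.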

[17] = at 5.0 µM (retest, dose inferred, filed as 0.5)
[18] = at 50.0 µM (retest, dose inferred, filed as 5.0)

Measured: growth inhibition

O=C1c2ccccc2CCC1(Br)Br
active: [1]; at 11.0 µM 81% | [1]; at 33.0 µM 99% | [1]; at 100.0 µM 99% | [2]; at 33.0 µM 99% | [2]; at 100.0 µM 99% | [3]; at 3.7 µM 82% | [3]; at 11.0 µM 97% | [3]; at 33.0 µM 99% | [3]; at 100.0 µM 99% | [4]; at 33.0 µM 99% | [4]; at 100.0 µM 99% | [5]; at 33.0 µM 99% | [5]; [18] 99% | [5]; at 50.0 µM 99.2% | [5]; at 100.0 µM 99% | [6]; at 11.0 µM 76% | [6]; at 33.0 µM 99% | [6]; [18] 100% | [6]; at 50.0 µM 99.3% | [6]; at 100.0 µM 99% | [7]; at 33.0 µM 99% | [7]; at 100.0 µM 99% | [8]; [18] 99% | [8]; at 50.0 µM 99.2% | [9]; at 11.0 µM 93% | [9]; at 33.0 µM 99% | [9]; at 100.0 µM 99% | [10]; [18] 100% | [10]; at 50.0 µM 99.4% | [11]; at 11.0 µM 74% | [11]; at 33.0 µM 99% | [11]; [18] 99% | [11]; at 50.0 µM 99.2% | [11]; at 100.0 µM 99% | [12]; at 33.0 µM 99% | [12]; at 100.0 µM 99% | [13]; at 11.0 µM 72% | [13]; at 33.0 µM 99% | [13]; at 100.0 µM 99% | [14]; at 11.0 µM 76% | [14]; at 33.0 µM 99% | [14]; at 100.0 µM 99% | [15]; [17] 85% | [15]; [18] 99% | [15]; at 50.0 µM 99.3% | [16]; at 11.0 µM 75% | [16]; at 33.0 µM 99% | [16]; at 100.0 µM 99%
inactive: [1]; at 1.2 µM 11% | [1]; at 3.7 µM 27% | [2]; at 1.2 µM 1% | [2]; at 3.7 µM 11% | [2]; at 11.0 µM 36% | [3]; at 1.2 µM 55% | [4]; at 1.2 µM 2% | [4]; at 3.7 µM 11% | [4]; at 11.0 µM 53% | [5]; at 1.2 µM 11% | [5]; at 3.7 µM 22% | [5]; [17] 50% | [5]; at 11.0 µM 69% | [6]; at 1.2 µM 9% | [6]; at 3.7 µM 21% | [6]; [17] 21% | [7]; at 1.2 µM 7% | [7]; at 3.7 µM 14% | [7]; at 11.0 µM 51% | [8]; [17] 63% | [9]; at 1.2 µM 9% | [9]; at 3.7 µM 13% | [10]; [17] 18% | [11]; at 1.2 µM 1% | [11]; at 3.7 µM 15% | [11]; [17] 61% | [12]; at 1.2 µM 5% | [12]; at 3.7 µM 13% | [12]; at 11.0 µM 62% | [13]; at 1.2 µM 7% | [13]; at 3.7 µM 13% | [14]; at 1.2 µM 13% | [14]; at 3.7 µM 23% | [16]; at 1.2 µM 13% | [16]; at 3.7 µM 23%

CCN(CC)CCNC(=O)c1nn(-c2ccc(Cl)cc2)c2c1CCc1cc(OC)ccc1-2
inactive: [1]; at 1.2 µM -16% | [1]; at 3.7 µM 13% | [1]; at 11.0 µM 26% | [1]; at 33.0 µM 40% | [2]; at 1.2 µM 10% | [2]; at 3.7 µM 22% | [2]; at 11.0 µM 25% | [2]; at 33.0 µM 24% | [2]; at 100.0 µM 58% | [3]; at 1.2 µM 18% | [3]; at 3.7 µM 32% | [3]; at 11.0 µM 43% | [3]; at 33.0 µM 44% | [3]; at 100.0 µM 56% | [4]; at 1.2 µM 12% | [4]; at 3.7 µM 10% | [4]; at 11.0 µM 8% | [4]; at 33.0 µM 12% | [5]; at 1.2 µM 6% | [5]; at 3.7 µM 5% | [5]; [17] 1% | [5]; at 11.0 µM 17% | [5]; at 33.0 µM 59% | [5]; at 50.0 µM 59.2% | [6]; at 1.2 µM -10% | [6]; at 3.7 µM -2% | [6]; [17] -16% | [6]; at 11.0 µM 4% | [6]; at 33.0 µM 0% | [6]; [18] 54% | [6]; at 50.0 µM 66.4% | [7]; at 1.2 µM -1% | [7]; at 3.7 µM 2% | [7]; at 11.0 µM 10% | [7]; at 33.0 µM 24% | [8]; [17] 15% | [8]; at 50.0 µM 67.5% | [9]; at 1.2 µM -12% | [9]; at 3.7 µM 11% | [9]; at 11.0 µM 6% | [9]; at 33.0 µM 5% | [10]; [17] 2% | [10]; [18] 39% | [10]; at 50.0 µM 28.8% | [11]; at 1.2 µM 9% | [11]; at 3.7 µM 9% | [11]; [17] 8% | [11]; at 11.0 µM 10% | [11]; at 33.0 µM 13% | [11]; at 50.0 µM 58.7% | [12]; at 1.2 µM -11% | [12]; at 3.7 µM -1% | [12]; at 11.0 µM -8% | [12]; at 33.0 µM 8% | [13]; at 1.2 µM 13% | [13]; at 3.7 µM 17% | [13]; at 11.0 µM 10% | [13]; at 33.0 µM 0% | [14]; at 1.2 µM 3% | [14]; at 3.7 µM 2% | [14]; at 11.0 µM 8% | [14]; at 33.0 µM 14% | [15]; [17] -1% | [16]; at 1.2 µM -4% | [16]; at 3.7 µM 4% | [16]; at 11.0 µM 1% | [16]; at 33.0 µM 18%
active: [1]; at 100.0 µM 94% | [4]; at 100.0 µM 81% | [5]; [18] 80% | [5]; at 100.0 µM 95% | [6]; at 100.0 µM 73% | [7]; at 100.0 µM 92% | [8]; [18] 80% | [9]; at 100.0 µM 80% | [11]; [18] 77% | [11]; at 100.0 µM 83% | [12]; at 100.0 µM 96% | [13]; at 100.0 µM 87% | [14]; at 100.0 µM 90% | [15]; [18] 81% | [16]; at 100.0 µM 95%
